What all share (conditions): modulator concentration 10 µM
In experiment [1] the test system is RAW-Dual (murine macrophage reporter line). Nature of the experiment: NF-kB reporter (SEAP) activity fold change vs agonist alone; higher = enhanced NF-kB activity. The method in brief:
(§1)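 RAW-Dual murine macrophage reporter cells were plated at 50 000 per well in 384-well plates, pin-transferred compound to 10 μM final, and pre-incubated for 1 hour at 37 °C before a PRR agonist was added and the cells incubated overnight. NF-κB activity was read from supernatant SEAP with QUANTI-Blue at 620 nm absorbance, and IRF activity from Lucia luciferase with QUANTI-Luc by luminescence. Each signal was expressed as fold change by dividing by the mean agonist-only control on the same plate. Two replicate plates were averaged, with errors obtained by propagation.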

The test system is the same in experiment [2]. The experiment can be described thus: IRF reporter (Lucia luciferase) activity fold change vs agonist alone; higher = enhanced IRF activity. The method in brief:
as §1

Experiment [3] has the same test system. Nature of the experiment: viability score (confluency relative to resting cells, overnight) (fraction); higher = more viable, active = viable (0.7 or more). The method in brief: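 RAW-Dual macrophages in 384-well plates were exposed overnight to compound at 10 μM final. Confluency was imaged with IncuCyte, and two confluency masks were generated with IncuCyte software over all imaged wells. The viability score is confluency expressed relative to resting cells. Compounds were called viable if both masks exceeded 70% of resting cells.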

[4] abbreviates: agonist: CpG ODN 1826 0.5 ug/mL.

± gives the standard deviation.

Consider `CC(NC(=O)C(=O)Nc1ccc(F)cc1)c1ccccc1` (stereo unspecified), for which the results for the NF-kB reporter in experiment [1] (setting [4]), in experiment [1] (agonist: LPS 0.1 ug/mL) and in experiment [1] (agonist: MPLA […]) were 0.972 ± 0.074, 0.984 ± 0.18 and 0.939 ± 0.097, respectively. For the same compound, the IRF reporter came to 0.987 ± 0.069 in experiment [2] (agonist: 3'3'-cGAMP 10 ug/mL), 1.22 ± 0.21 in experiment [2] (agonist: LPS 0.1 ug/mL) and 1.28 ± 0.2 in experiment [2] (agonist: MPLA […]). For the same compound, the viability score in experiment [3] is 0.994 (active).

For `CCN1C(=O)CC(NCCc2ccc(S(N)(=O)=O)cc2)C1=O` (stereo unspecified), the NF-kB reporter turned out to be 0.979 ± 0.056 in experiment [1] (setting [4]), 1.03 ± 0.074 in experiment [1] (agonist: LPS 0.1 ug/mL) and 0.905 ± 0.065 in experiment [1] (agonist: MPLA […]). For the same compound, the IRF reporter in experiment [2] (agonist: 3'3'-cGAMP 10 ug/mL) amounted to 0.961 ± 0.035; in experiment [2] (agonist: LPS 0.1 ug/mL), 1.46 ± 0.19; in experiment [2] (agonist: MPLA […]), 1.22 ± 0.16. Also, in experiment [3], the viability score was 0.997 (active).

Take `O=c1[nH]c(=O)n([C@H]2C[C@H](O)[C@@H](CO)O2)cc1I`: the NF-kB reporter in experiment [1] (setting [4]) was 1.11 ± 0.15; in experiment [1] (agonist: LPS 0.1 ug/mL), 0.928 ± 0.058; in experiment [1] (agonist: MPLA […]) it was 0.992 ± 0.044. The IRF reporter in experiment [2] (agonist: 3'3'-cGAMP 10 ug/mL) came to 1.04 ± 0.068; in experiment [2] (agonist: LPS 0.1 ug/mL), 0.992 ± 0.069; in experiment [2] (agonist: MPLA […]), 0.967 ± 0.15. For the same compound, in experiment [3], the viability score is 0.998 (active).

For the compound `Cc1nnc(NC(=O)CSc2nc3ccccc3[nH]2)s1`, the NF-kB reporter in experiment [1] (setting [4]) amounted to 1.11 ± 0.094; in experiment [1] (agonist: LPS 0.1 ug/mL), 1.01 ± 0.073; in experiment [1] (agonist: MPLA […]) it was 0.954 ± 0.078. For the same compound, the values for the IRF reporter in experiment [2] (agonist: 3'3'-cGAMP 10 ug/mL), in experiment [2] (agonist: LPS 0.1 ug/mL) and in experiment [2] (agonist: MPLA […]) were 1.14 ± 0.22, 1.01 ± 0.13 and 1.05 ± 0.2, respectively. In experiment [3], the viability score is 0.995 (active).

`O=C(NN=Cc1c(O)ccc2ccccc12)c1ccccc1I`: the NF-kB reporter in experiment [1] (setting [4]) was 1.54 ± 0.47; in experiment [1] (agonist: LPS 0.1 ug/mL), 1.11 ± 0.096; in experiment [1] (agonist: MPLA […]) it was 1.02 ± 0.099. For the same compound, the IRF reporter in experiment [2] (agonist: 3'3'-cGAMP 10 ug/mL) turned out to be 0.847 ± 0.043; in experiment [2] (agonist: LPS 0.1 ug/mL), 1.47 ± 0.15; in experiment [2] (agonist: MPLA […]), 1.55 ± 0.17. Also, the viability score in experiment [3] is 1 (active).

Regarding `Cc1cccc(Oc2ccc(NC(=O)c3ccco3)cc2)c1C`, the figures for the NF-kB reporter in experiment [1] (setting [4]), in experiment [1] (agonist: LPS 0.1 ug/mL) and in experiment [1] (agonist: MPLA […]) were 0.683 ± 0.049, 0.992 ± 0.12 and 1.12 ± 0.049, respectively. The IRF reporter was 0.483 ± 0.054 in experiment [2] (agonist: 3'3'-cGAMP 10 ug/mL), 0.965 ± 0.085 in experiment [2] (agonist: LPS 0.1 ug/mL) and 1.44 ± 0.22 in experiment [2] (agonist: MPLA […]). In addition, in experiment [3], the viability score is 0.991 (active).

In the case of `O=C(NCCc1cn2ccccc2n1)c1ccccc1Br`, the NF-kB reporter in experiment [1] (setting [4]) came out at 0.964 ± 0.069; in experiment [1] (agonist: LPS 0.1 ug/mL) it was 0.943 ± 0.12; in experiment [1] (agonist: MPLA […]) it was 1.03 ± 0.056. Also, the IRF reporter in experiment [2] (agonist: 3'3'-cGAMP 10 ug/mL) turned out to be 1 ± 0.048; in experiment [2] (agonist: LPS 0.1 ug/mL) it was 1.2 ± 0.25; in experiment [2] (agonist: MPLA […]), 1.24 ± 0.32. For the same compound, the viability score in experiment [3] was 0.975 (active).

With `C=CC(=O)N1CCC(Oc2cc3c(Nc4ccc(Cl)c(Cl)c4F)ncnc3cc2OC)CC1`, the values for the NF-kB reporter in experiment [1] (setting [4]), in experiment [1] (agonist: LPS 0.1 ug/mL) and in experiment [1] (agonist: MPLA […]) were 0.879 ± 0.037, 0.909 ± 0.095 and 1.05 ± 0.061, respectively. Besides, the IRF reporter came to 1.08 ± 0.064 in experiment [2] (agonist: 3'3'-cGAMP 10 ug/mL), 1.36 ± 0.3 in experiment [2] (agonist: LPS 0.1 ug/mL) and 1.49 ± 0.48 in experiment [2] (agonist: MPLA […]). The viability score in experiment [3] was 0.97 (active).

Consider `O=C(c1ccco1)c1nc2c(n1O)CCCCC2`, for which the NF-kB reporter in experiment [1] (setting [4]) turned out to be 1.12 ± 0.073; in experiment [1] (agonist: LPS 0.1 ug/mL) it was 0.995 ± 0.089; in experiment [1] (agonist: MPLA […]), 1.03 ± 0.028. Further, the IRF reporter in experiment [2] (agonist: 3'3'-cGAMP 10 ug/mL) came to 0.998 ± 0.07; in experiment [2] (agonist: LPS 0.1 ug/mL), 0.971 ± 0.078; in experiment [2] (agonist: MPLA […]), 1.03 ± 0.1. For the same compound, the viability score in experiment [3] was 1 (active).

As to `CCN(CC)Cc1cc(Nc2ccnc3cc(Cl)ccc23)ccc1O.Cl.Cl`, the NF-kB reporter came to 0.199 ± 0.011 in experiment [1] (setting [4]), 0.753 ± 0.073 in experiment [1] (agonist: LPS 0.1 ug/mL) and 0.774 ± 0.046 in experiment [1] (agonist: MPLA […]). Besides, the IRF reporter in experiment [2] (agonist: 3'3'-cGAMP 10 ug/mL) turned out to be 1.19 ± 0.075; in experiment [2] (agonist: LPS 0.1 ug/mL), 1.03 ± 0.11; in experiment [2] (agonist: MPLA […]), 1.47 ± 0.16. Further, the viability score in experiment [3] is 0.873 (active).

Consider `CC(CCc1ccccc1)NCC(O)c1ccc(O)c(C(N)=O)c1.Cl` (stereo unspecified), for which the NF-kB reporter in experiment [1] (setting [4]) turned out to be 1.04 ± 0.15; in experiment [1] (agonist: LPS 0.1 ug/mL), 1.18 ± 0.088; in experiment [1] (agonist: MPLA […]) it was 1.1 ± 0.061. The IRF reporter was found to be 0.944 ± 0.033 in experiment [2] (agonist: 3'3'-cGAMP 10 ug/mL), 1.11 ± 0.095 in experiment [2] (agonist: LPS 0.1 ug/mL) and 1.22 ± 0.23 in experiment [2] (agonist: MPLA […]). The viability score in experiment [3] was 0.984 (active).

As to `CC12CC3CC(C)(C1)CC(N)(C3)C2` [Prestw-978], the NF-kB reporter in experiment [1] (setting [4]) was found to be 0.916 ± 0.073; in experiment [1] (agonist: LPS 0.1 ug/mL), 0.95 ± 0.092; in experiment [1] (agonist: MPLA […]) it was 0.996 ± 0.095. The IRF reporter in experiment [2] (agonist: 3'3'-cGAMP 10 ug/mL) worked out at 1.26 ± 0.045; in experiment [2] (agonist: LPS 0.1 ug/mL) it was 0.925 ± 0.078; in experiment [2] (agonist: MPLA […]) it was 0.844 ± 0.17. Further, the viability score in experiment [3] was 0.979 (active).

With `O=C(CCCN1C(=O)c2cccc3cccc(c23)C1=O)NCCO`, the values for the NF-kB reporter in experiment [1] (setting [4]), in experiment [1] (agonist: LPS 0.1 ug/mL) and in experiment [1] (agonist: MPLA […]) were 1.04 ± 0.061, 0.976 ± 0.078 and 0.963 ± 0.025, respectively. The IRF reporter in experiment [2] (agonist: 3'3'-cGAMP 10 ug/mL) was found to be 1 ± 0.072; in experiment [2] (agonist: LPS 0.1 ug/mL), 1.12 ± 0.052; in experiment [2] (agonist: MPLA […]) it was 1.05 ± 0.1. Moreover, the viability score in experiment [3] was 0.995 (active).

The values above are taken from the supplement of paper PMC10646978.
